# PubChem BioAssay (Tox21)
# Unmarked numbers belong to inactive results. Results filed as inconclusive are left out. Entries that show only a call come without a potency. Calls of active or inactive are those of the source. Unless noted, the call rests on the fitted dose curve.
# Assays:
# [1] = Nuclear factor erythroid 2-related factor 2/antioxidant responsive element (Nrf2/ARE) small molecule agonists: qHTS cell viability counter screen in human keratinocytes (AID 1919968; active means well fitted curve in the direction sought with a large enough effect in the repeat runs; an effect the other way counts as inactive or inconclusive; further: nearly all actives have a fitted effect of over 55% in size)
# Summary of the method: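 Measured as CellTiter-Fluor fluorescence, this readout tracks cytotoxicity in the same wells as the ARE-luciferase screen. HaCaT reporter cells (1,500/well) received compounds after a 5 h pre-incubation and were exposed for 23 h.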
# [2] = Nuclear factor erythroid 2-related factor 2/antioxidant responsive element (Nrf2/ARE) small molecule agonists: luciferase reporter gene qHTS assay in human keratinocytes (AID 1919969); further: nearly all actives have a fitted effect of over 35% in size; further: potency means the concentration at half of the fitted maximal effect
# [3] = target: Gonadotropin-releasing hormone receptor (Homo sapiens) (UniProt P30968); experiment: Human gonadotropin-releasing hormone receptor (GnRHR) small molecule agonists, calcium flux assay in GnRHR-HEK293 cells (AID 1920063); further: nearly all actives have a fitted effect of over 35% in size
# Summary of the method: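 Fluorescence kinetics (480 nm excitation, 540 nm emission; 3 min, 1 s steps) report calcium mobilisation in human GnRHR-HEK293 cells in agonist mode. Dye incubation: 1 h, 37 C.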
# [4] = target: KiSS-1 receptor (Homo sapiens) (UniProt Q969F8); experiment: Human kisspeptin (KISS1R) small molecule agonists, calcium flux assay in KISS1R-HEK293 cells (AID 1920064; active means well fitted curve in the direction sought with a large enough effect in the repeat runs; an effect the other way counts as inactive or inconclusive)
# Summary of the method: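 Measures KISS1R agonism through calcium-sensitive dye fluorescence in stably transfected HEK293 cells, read for 3 min after pin-tool compound delivery; 15-point titrations in triplicate.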
# [5] = G protein-coupled receptor (GPCR) small molecule agonists, calcium flux assay: HEK293 wild type cell line counter screen (AID 1920065)
# Summary of the method: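 Readout: fluorescence at 480 nm excitation/540 nm emission, sampled at 1 s intervals for 3 min. Cells had been cultured 18 h, then dye-loaded 1 h at 37 C before compound or ATP addition.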
# [6] = p53 small molecule agonists, cell-based qHTS assay with human liver microsomes (AID 1963577);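 further: p53 response element beta-lactamase reporter cells with liver microsomes plus NADPH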
# Summary of the method: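 With metabolic activation: human liver microsomes (0.5 mg/mL final) plus NADPH (0.5 mg/mL final) added alongside compounds to p53RE-bla cells; 16 h 37 C exposure; beta-lactamase read by LiveBLAzer fluorescence.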
# [7] = p53 small molecule agonists, cell-based qHTS assay with human liver microsomes: qHTS cell viability counter screen (AID 1963579); further: nearly all actives have a fitted effect of over 45% in size
# Summary of the method: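 Metabolic activation used human liver microsomes and NADPH, both 0.5 mg/mL final, over 16 hours at 37 C on p53RE-bla cells (4,000/well). Cytotoxicity measured by CellTiter-Glo luminescence, 30 min at room temperature.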
# [8] = p53 small molecule agonists, cell-based qHTS assay with rat liver microsomes: qHTS cell viability counter screen (AID 1963580); further: nearly all actives have a fitted effect of over 45% in size
# Summary of the method: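 p53RE-bla HCT-116 cells (4,000/well) rested 5 h at 37 C, then given Tox21 compounds in DMSO with rat liver microsomes (0.5 mg/mL final) plus NADPH (0.5 mg/mL final) for 16 h at 37 C. Viability read by CellTiter-Glo luminescence after 30 min at room temperature.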
# [9] = p53 small molecule agonists, cell-based qHTS assay: qHTS cell viability counter screen (AID 1963581); further: nearly all actives have a fitted effect of over 45% in size
# Summary of the method: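 In the same plates used for the p53 bla reporter, HCT-116 cells given compounds for 16 h at 37 C received CellTiter-Glo; luminescence was recorded 30 min later at room temperature.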
# [10] = p53 small molecule agonists, cell-based qHTS assay (AID 1963582; active means well fitted activation curve with a large enough effect in the signal ratio in the repeat runs, not every such curve was filed as active; the % refers to the signal ratio)
# Summary of the method: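 Compounds are pin-transferred in DMSO onto p53RE-bla cells and incubated 16 h at 37 C. The B/G FRET beta-lactamase substrate is then applied for 2 h at RT and fluorescence recorded.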
# [11] = target: 5-hydroxytryptamine receptor 2A (Homo sapiens) (UniProt P28223); experiment: 5-hydroxytryptamine receptor 2A (HTR2A) small molecule antagonists, cell-based qHTS assay (AID 1963586); further: nearly all actives have a fitted effect of over 45% in size
# Summary of the method: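 Antagonist-mode intracellular calcium assay: DOI (4 nM) added after 5 min compound pre-incubation at room temperature to dye-loaded HTR2A-CHO cells. Fluorescence followed for 3 min, sampled every second.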
# [12] = target: 5-hydroxytryptamine receptor 2A (Homo sapiens) (UniProt P28223); experiment: 5-hydroxytryptamine receptor 2A (HTR2A) small molecule agonists, cell-based qHTS assay (AID 1963587); further: nearly all actives have a fitted effect of over 30% in size; further: potency means the concentration at half of the fitted maximal effect
# Summary of the method: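 HTR2A-CHO cells, plated 18 h at 37 C/5% CO2, dye-loaded 1 h at 37 C; compounds in DMSO added by pin tool (agonist mode). Intracellular calcium flux read as kinetic fluorescence on FDSS over 2 min at 1 s intervals.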
# [13] = target: Muscarinic acetylcholine receptor M1 (Homo sapiens) (UniProt P11229); experiment: Cholinergic receptor muscarinic 1 (CHRM1) small molecule antagonists, cell-based qHTS assay (AID 1963588); further: nearly all actives have a fitted effect of over 40% in size
# Summary of the method: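 CHRM1-CHO calcium-flux assay, antagonist mode. Cells were seeded 18 h, dye-loaded 1 h at 37 C and given compound for 5 min at RT, then acetylcholine was added at 50nM. FDSS fluorescence was read 3 min; 15 concentrations, three runs.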
# [14] = target: Muscarinic acetylcholine receptor M1 (Homo sapiens) (UniProt P11229); experiment: Cholinergic receptor muscarinic 1 (CHRM1) small molecule agonists, cell-based qHTS assay (AID 1963589); further: nearly all actives have a fitted effect of over 35% in size
# Summary of the method: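 Each compound was tested at 15 concentrations across three independent runs on dye-loaded CHO cells stably expressing human CHRM1, reading intracellular calcium fluorescence kinetically at 1 sec intervals.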
# [15] = cAMP Responsive Elements (CRE) small molecule agonists, cell-based qHTS assay (AID 1963590)
# Summary of the method: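 Cell line: CRE-bla HEK 293T; medium DMEM/10% dialyzed FBS/0.1 mM NEAA/1 mM pyruvate/25 mM HEPES; 3 h compound exposure; beta-lactamase FRET readout after 2 h substrate loading at RT.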
# [16] = cAMP Responsive Elements (CRE) small molecule antagonists, cell-based qHTS assay (AID 1963591; active means well fitted inhibition curve with a large enough effect in the signal ratio in the repeat runs, not every such curve was filed as active; the % refers to the signal ratio)
# Summary of the method: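 Inhibition of NKH477-driven (0.25 uM final) CRE-beta-lactamase signal in HEK293T cells, 3 h compound exposure at 37 °C, detected by FRET substrate fluorescence.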
# [17] = target: Beta-2 adrenergic receptor (Homo sapiens) (UniProt P07550); experiment: Adrenergic beta2 receptor (ADRB2) small molecule antagonists, cell-based qHTS assay (AID 1963592); further: series mostly up to about 92 µM; nearly all actives have a fitted effect of over 50% in size
# Summary of the method: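 Cells (CHO, stable ADRB2 overexpression) incubated 18-20hr at 37C; compounds added from DMSO; agonist mix (1nM isoproterenol, 100uM IBMX, 25uM Ro-20-1724) added; 0.5hr RT; d2-cAMP and anti-cAMP-cryptate added; 1hr RT; 665/615 nm read.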
# [18] = target: D(2) dopamine receptor (Homo sapiens) (UniProt P14416); experiment: Dopamine D2 receptor (DRD2) small molecule agonists, cell-based qHTS assay (AID 1963594); further: nearly all actives have a fitted effect of over 35% in size; further: potency means the concentration at half of the fitted maximal effect
# Summary of the method: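 HEK293 cells stably expressing DRD2 were cultured 24 h at 37 C, then given Ro20-1724 (0.1 mM final) and compounds for 10 min at room temperature. NKH477 (200nM) was then added for 30 min. cAMP was read by HTRF.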
# [19] = target: D(2) dopamine receptor (Homo sapiens) (UniProt P14416); experiment: Dopamine D2 receptor (DRD2) small molecule antagonists, cell-based qHTS assay (AID 1963595; active means well fitted inhibition curve with a large enough effect in the signal ratio in the repeat runs, with a control signal flat; the % refers to the signal ratio)
# Summary of the method: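 DRD2-HEK293; 0.1 mM Ro20-1724; cpd 10 min RT; NKH477 200 nM + quinpirole 12 nM, 30 min RT; HTRF cAMP (cAMP-d2/anti-cAMP cryptate), 665/620 nm ratio after 1 h.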
# 5-hydroxytryptamine receptor 2A (Homo sapiens), sequence (P28223 whole entry, looked up): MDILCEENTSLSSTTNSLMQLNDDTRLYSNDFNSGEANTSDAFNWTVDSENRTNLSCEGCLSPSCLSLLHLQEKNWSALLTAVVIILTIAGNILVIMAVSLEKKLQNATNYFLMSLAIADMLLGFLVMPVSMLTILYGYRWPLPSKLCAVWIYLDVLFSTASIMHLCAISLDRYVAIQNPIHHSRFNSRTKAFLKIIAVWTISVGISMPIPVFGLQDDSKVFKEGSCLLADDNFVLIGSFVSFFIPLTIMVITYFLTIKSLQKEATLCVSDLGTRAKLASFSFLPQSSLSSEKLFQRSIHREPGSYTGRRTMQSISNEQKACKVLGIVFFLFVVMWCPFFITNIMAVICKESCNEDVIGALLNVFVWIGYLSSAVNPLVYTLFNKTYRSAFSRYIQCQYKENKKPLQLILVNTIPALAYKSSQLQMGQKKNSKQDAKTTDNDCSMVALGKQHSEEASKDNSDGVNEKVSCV
# Gonadotropin-releasing hormone receptor (Homo sapiens), sequence (P30968 whole entry, looked up): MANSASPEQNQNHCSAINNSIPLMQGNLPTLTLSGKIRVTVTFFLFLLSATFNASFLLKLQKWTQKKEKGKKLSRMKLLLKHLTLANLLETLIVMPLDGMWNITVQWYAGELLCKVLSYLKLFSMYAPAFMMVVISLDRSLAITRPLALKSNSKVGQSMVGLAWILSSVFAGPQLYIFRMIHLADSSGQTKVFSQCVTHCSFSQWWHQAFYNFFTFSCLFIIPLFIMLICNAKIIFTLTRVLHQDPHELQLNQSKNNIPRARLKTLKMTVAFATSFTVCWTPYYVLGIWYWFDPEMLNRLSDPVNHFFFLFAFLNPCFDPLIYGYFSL
# D(2) dopamine receptor (Homo sapiens), sequence (P14416 whole entry, looked up): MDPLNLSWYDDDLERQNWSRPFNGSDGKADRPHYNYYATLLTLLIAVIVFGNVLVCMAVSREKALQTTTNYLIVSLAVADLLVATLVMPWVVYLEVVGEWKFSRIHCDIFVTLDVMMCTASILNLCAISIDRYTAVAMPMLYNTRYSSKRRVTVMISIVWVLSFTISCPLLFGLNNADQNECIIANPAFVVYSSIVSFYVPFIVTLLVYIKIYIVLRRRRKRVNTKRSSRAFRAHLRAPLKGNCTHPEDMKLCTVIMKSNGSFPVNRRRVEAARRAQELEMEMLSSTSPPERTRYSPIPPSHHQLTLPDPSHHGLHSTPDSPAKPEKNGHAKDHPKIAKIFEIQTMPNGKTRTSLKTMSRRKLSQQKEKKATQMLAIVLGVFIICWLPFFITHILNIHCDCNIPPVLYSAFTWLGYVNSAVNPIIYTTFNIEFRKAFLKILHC
# Beta-2 adrenergic receptor (Homo sapiens), sequence (P07550 whole entry, looked up): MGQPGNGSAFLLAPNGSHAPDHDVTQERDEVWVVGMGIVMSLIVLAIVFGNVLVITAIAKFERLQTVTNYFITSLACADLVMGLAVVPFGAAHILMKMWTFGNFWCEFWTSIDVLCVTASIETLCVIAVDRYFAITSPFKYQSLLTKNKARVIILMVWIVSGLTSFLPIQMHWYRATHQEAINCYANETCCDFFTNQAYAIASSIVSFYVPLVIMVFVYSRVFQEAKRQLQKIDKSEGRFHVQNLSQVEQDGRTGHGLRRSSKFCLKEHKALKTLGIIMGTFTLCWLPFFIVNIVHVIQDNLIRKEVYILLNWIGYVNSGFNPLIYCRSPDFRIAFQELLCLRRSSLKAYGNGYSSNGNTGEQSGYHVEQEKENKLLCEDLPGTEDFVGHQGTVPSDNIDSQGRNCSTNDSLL
# Muscarinic acetylcholine receptor M1 (Homo sapiens), sequence (P11229 whole entry, looked up): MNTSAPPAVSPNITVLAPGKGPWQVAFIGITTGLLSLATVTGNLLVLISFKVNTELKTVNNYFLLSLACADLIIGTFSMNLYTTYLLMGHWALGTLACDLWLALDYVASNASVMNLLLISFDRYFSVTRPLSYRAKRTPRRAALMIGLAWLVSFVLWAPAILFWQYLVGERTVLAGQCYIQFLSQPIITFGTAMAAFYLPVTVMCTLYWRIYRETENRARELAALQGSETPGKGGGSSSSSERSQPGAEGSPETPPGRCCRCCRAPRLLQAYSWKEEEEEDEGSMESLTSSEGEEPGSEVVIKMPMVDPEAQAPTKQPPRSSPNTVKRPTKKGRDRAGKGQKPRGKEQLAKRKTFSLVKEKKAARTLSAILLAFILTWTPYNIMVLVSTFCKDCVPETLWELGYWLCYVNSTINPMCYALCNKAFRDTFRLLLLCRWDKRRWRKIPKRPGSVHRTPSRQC
# KiSS-1 receptor (Homo sapiens), sequence (Q969F8 whole entry, looked up): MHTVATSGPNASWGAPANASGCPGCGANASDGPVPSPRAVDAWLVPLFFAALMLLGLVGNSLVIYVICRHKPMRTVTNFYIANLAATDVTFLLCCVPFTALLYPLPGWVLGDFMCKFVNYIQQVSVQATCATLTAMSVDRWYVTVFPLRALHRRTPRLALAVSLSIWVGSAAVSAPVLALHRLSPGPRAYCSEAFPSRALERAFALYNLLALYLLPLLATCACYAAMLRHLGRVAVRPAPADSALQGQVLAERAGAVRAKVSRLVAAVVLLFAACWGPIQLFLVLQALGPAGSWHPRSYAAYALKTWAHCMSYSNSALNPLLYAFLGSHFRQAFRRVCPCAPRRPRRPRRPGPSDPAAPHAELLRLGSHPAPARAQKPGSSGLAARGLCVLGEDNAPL
Structure (SMILES),Potency [1],Potency [2],Potency [3],outcome [4],outcome [5],Potency [6],Potency [7],Potency [8],Potency [9],Potency [10],Potency [11],Potency [12],Potency [13],Potency [14],Potency [15],Potency [16],Potency [17],Potency [18],Potency [19]
CCOC(=O)Oc1ccc(CCNC(=O)[C@H](CCSC)NC(C)=O)cc1OC(=O)OCC,inactive,inactive,inactive,inactive,inactive,inactive,inactive,inactive,inactive,inactive,inactive,inactive,inactive,inactive,inactive,inactive,inactive,2.37 µM (active),inactive
CCc1ccc(O)c(OC)c1,inactive,inactive,inactive,inactive,inactive,inactive,inactive,inactive,inactive,inactive,inactive,inactive,inactive,inactive,inactive,inactive,inactive,inactive,inactive
CNC(=O)N(c1ccccc1)c1ccccc1,inactive,inactive,inactive,inactive,inactive,inactive,inactive,inactive,inactive,inactive,inactive,inactive,inactive,inactive,inactive,inactive,inactive,inactive,inactive
CC(C)(C)C1=CC(=O)C(C(C)(C)C)=CC1=O,inactive,26.6 µM (active),inactive,inactive,inactive,inactive,inactive,inactive,inactive,inactive,inactive,3.79 µM (active),inactive,inactive,inactive,inactive,inactive,inactive,inactive
OC1(c2ccccc2)CCNCC1,inactive,inactive,inactive,inactive,inactive,inactive,inactive,inactive,inactive,inactive,inactive,inactive,inactive,inactive,,,,inactive,inactive
CCCCCCCC/C=C\CCCCCCCCCCCC(=O)O,inactive,inactive,inactive,inactive,inactive,inactive,inactive,inactive,inactive,inactive,inactive,inactive,inactive,inactive,inactive,inactive,inactive,inactive,inactive
CCOc1ccc(NC(=O)OC(C)C)cc1OCC,inactive,inactive,inactive,inactive,inactive,inactive,inactive,inactive,inactive,inactive,inactive,inactive,inactive,inactive,inactive,inactive,inactive,inactive,inactive
